Source: PubChem BioAssay (National Center for Advancing Translational Sciences (NCATS))
Tau ThT inhib: blocks human tau fibril formation measured by thioflavin T. recombinant tau K18 P301L, heparin-induced fibrillization, ThT fluorescence. Potency, µM (highest dose often 57.4 µM), for inactives: at the highest dose activity, negative = inhibition, usual class: inhibitors. P10636. hit rate 2.1% among 270,000. AID 1460; also: potency is read from the fitted curve at half-maximal effect; % is scaled to controls: 0 for no effect and ±100 for the full control effect; nearly all actives have a fitted effect of over 55% in size
Target sequence (P10636 561-689 P618L limits assumed): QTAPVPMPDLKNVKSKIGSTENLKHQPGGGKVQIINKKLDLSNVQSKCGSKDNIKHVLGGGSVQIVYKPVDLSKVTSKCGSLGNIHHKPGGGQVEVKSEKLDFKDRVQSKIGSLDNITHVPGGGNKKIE
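ThT emission at 510 nm, taken 1 hr after adding 30 uM dye, quantifies aggregates formed when 20 uM heparin acts on human tau K18 P301L for 6 hr at 37 C.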
NPSR antagonist: blocks cAMP signaling of the human neuropeptide S receptor; CHO-NPSR cells, cAMP TR-FRET, antagonist mode; Q6W5P4; Potency, µM (titrated, usually from 38.3 µM), for the others: at the top dose activity change, negative = inhibition, most hits filed as inhibitors; hit rate 1% among 220,000; also: potency is read from the fitted curve at half-maximal effect; % is scaled to controls: 0 for no effect and ±100 for the full control effect; nearly all actives have a fitted effect of over 50% in size
KinaseGlo FLuc: Kinase-Glo luciferase inhibition (counter-screen) | Q27757 | Kinase-Glo luciferase, ATP luminescence, 8 min | Potency, µM (highest dose often 38.3 µM), without a hit: at the top dose activity change, negative = inhibition, usual class: inhibitors | hit rate 0.28% among 200,000; also: potency is read from the fitted curve at half-maximal effect; % is scaled to controls: 0 for no effect and ±100 for the full control effect; nearly all actives have a fitted effect of over 60% in size
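Light output from Kinase-Glo luciferase with luciferin and 10 uM ATP in 50 mM imidazole pH 7.2, KCl, MgCl2, Tween 20, BSA; compound pin-delivered, 8-min ambient incubation, then luminescence read.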
Tau fluor counter: counter-screen for tau fibril formation inhibitors; tau K18 P301L Alexa594 fluorescence, heparin fibrillization; Potency, µM (titrated, usually from 57.7 µM), without a hit: at the top dose activity change, negative = decrease; hit rate 0.93% among 280,000; also: potency is read from the fitted curve at half-maximal effect; % is scaled to controls: 0 for no effect and ±100 for the full control effect; nearly all actives have a fitted effect of over 55% in size
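Human tau K18 P301L (15 uM unlabeled, 0.24 uM Alexa 594-labeled) in 100 mM sodium acetate pH 7 with 20 uM heparin, 6 hr at 37 C. ThT 30 uM added, 1 hr ambient; Alexa 594 FP and total fluorescence read at 555/632 nm.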
Tau FP inhib: blocks human tau fibril formation measured by polarization; P10636; K18 P301L tau heparin fibrillization, Alexa594 FP, 6 h; Potency, µM (doses to about 57.7 µM), inactives show at the highest dose activity, negative = inhibition, most hits filed as inhibitors; hit rate 0.39% among 280,000; also: potency is read from the fitted curve at half-maximal effect; % is scaled to controls: 0 for no effect and ±100 for the full control effect; nearly all actives have a fitted effect of over 55% in size
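K18 P301L tau (15 uM unlabeled/0.24 uM Alexa 594-labeled, final) + compound + heparin 20 uM final; 100 mM NaOAc pH 7; 6 hr 37 C; ThT 30 uM final added, 1 hr RT; FP ex 555/em 632 nm.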
Tau fibril TEM: Inhibits tau K18 fibrillization by TEM grading; shares compounds with Tau ThT inhib; recombinant tau K18 P301L fibrillization, TEM grading; active compounds read high; fibril grade (0 = clumped fibrils, 4 = only tiny pieces) (concentration not given with the values); hit rate 70% among 45;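 active = compounds whose electron micrographs showed tau fibrils broken into shorter filaments or fragments, graded high on fibril breakup; inconclusive = micrographs gave an unclear fibril picture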
tau fibril sed: inhibitors of human tau fibrillization, sedimentation test. shares compounds with Tau ThT inhib. recombinant tau K18 P301L (four-repeat tau fragment), sedimentation SDS-PAGE densitometry. inhibition, % at 100 µM. hit rate 50% among 110. AID 1720; in the data active = inhibition above about 40%; inconclusive = no clear call, values can overlap the other calls; inactive = below about 18%
* marks the source's active call; other numbers are inactive results; u = inconclusive; x = not tested or not shown; [ ] = remark or other dose. Shown are actives, neighbours in structure and some others; about 3.3% of the full set was active somewhere. Unless noted, calls follow the shape of the dose curve; as a rule, active = well fitted curve in the direction sought with a large enough effect; inconclusive = small, poorly fitted or top-dose-only effect, or another doubt; inactive = no such curve, though single readings can be large; an effect the other way counts as inactive or inconclusive.

SMILES	Tau ThT inhib	NPSR antagonist	KinaseGlo FLuc	Tau fluor counter	Tau FP inhib	others
Fc1ccc(C(OCCN2CCN(C/C=C/c3ccccc3)CC2)c2ccc(F)cc2)cc1	u	x	x	-21%	3%
O=c1[nH]c(=S)[nH]c(O)c1N=Nc1cccc(S(=O)(=O)N2CCOCC2)c1	u	38%	x	-5%	-2%
Cc1ccc2oc(-c3ccccc3)cc(=O)c2c1	u	x	-5%	-23%	u
O=[N+]([O-])c1ccc(N2CCCCCC2)c2ncccc12	16µM*	-33%	-1%	-28%	-4%
O=[N+]([O-])c1ccc(Sc2nc3ccccc3o2)c([N+](=O)[O-])c1	14µM*	u	1%	8.9µM*[quencher]	u
Cn1c(NN=O)nc2ccccc21	18µM*	40%	-1%	u	-9%
CC[C@]1(O)CC(O[C@@H]2CC(N(C)C)C(O)C(C)O2)c2c(cc3c(c2O)C(=O)c2c(O)cccc2C3=O)C1C(=O)OC (some centres not stated)	8.9µM*	x	-10%	u	4%
O=c1[nH]c(=S)[nH]c(O)c1N=Nc1ccc2c(c1)OCCO2	2.2µM*	37%[7.67 µM]	x	-18%	-13%
CN1CCCC2(CCN(C(=O)c3ccco3)CC2)C1	x	x	0%	x	x
CN(C)CCCc1cccnc1	x	x	-4%[7.66 µM]	x	x
CCn1c(N)c(C(=O)NC)sc1=S	u	-10%[46.1 µM]	-2%	-20%	u
CC(N)[C@H](O)c1ccc(O)c(O)c1 (some centres not stated)	3.5µM*	-8%[46.1 µM]	-9%	u	u	Tau fibril TEM=2*;tau fibril sed=70*
C=C(CC1(C(C)NP(=O)(c2ccccc2)c2ccccc2)CC1)c1ccccc1 (configuration not stated)	u	x	-3%	-13%	11%
CC(C)[C@]1(NC(=O)[C@@H]2C=C3c4cccc5[nH]cc(c45)C[C@H]3N(C)C2)O[C@@]2(O)C3CCCN3C(=O)[C@H](Cc3ccccc3)N2C1=O (some centres not stated)	u	x	-8%	-29%	-12%
